HT1080-NT tox – kills 2HG-producing HT-1080-NT fibrosarcoma cells | HT-1080-NT fibrosarcoma viability, CellTiter-Glo ATP luminescence, 48 h | AID 686970 | 360,000 compounds, 1.6% hits | Potency, µM (titrated, usually from 46.1 µM), without a hit: top-dose activity, negative = less viability, usual class: cytotoxic;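 further: NT is the 2HG producing partner of a matched IDH1 knockdown line; potency means the concentration at half of the fitted maximal effect; 0% = DMSO-treated cells and -100% = media-only wells without cells; nearly all actives have a fitted effect of over 55% in size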
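Viability by CellTiter-Glo luminescence after 48 h compound exposure at 37C of HT-1080-NT cells (750/well, RPMI, 5% FBS). % activity scaled between DMSO wells and medium-only wells, then curve-fitted and categorized by curve class.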
DT40 TDP1 CPT – growth inhibition of DT40 Tdp1-/-;hTDP1 cells with camptothecin (screen for TDP1 inhibitors); AID 686979; 420,000 compounds, 12% hits; chicken DT40 Tdp1-/-;hTDP1 cells + 20 nM CPT, ATP luminescence, 48 h; Potency, µM (highest dose often 46.2 µM), for inactives: top-dose activity change, negative = growth inhibition, usual class: inhibitors; further: potency means the concentration at half of the fitted maximal effect; nearly all actives have a fitted effect of over 55% in size
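Cell growth measured by CellTiter-Glo luminescence after a minimum 48 h, 37 C compound exposure with 20 nM CPT in Tdp1-knockout DT40 cells stably expressing hTDP1, seeded 400/well; qHTS titration format.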
DT40 TDP1 no CPT – qHTS for Inhibitors of human tyrosyl-DNA phosphodiesterase 1 (TDP1): qHTS in cells in absence of CPT; 420,000 compounds, 15% hits; DT40 Tdp1-/- hTDP1 cells, no CPT, ATP luminescence, 48 h; AID 686978, 2013; Potency, µM (highest dose often 46.2 µM), for inactives: at the highest dose activity change, negative = growth inhibition, most hits filed as inhibitors; further: potency means the concentration at half of the fitted maximal effect; nearly all actives have a fitted effect of over 55% in size
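Chicken DT40 Tdp1-/- cells complemented with human TDP1, screened without camptothecin (DMSO vehicle only), 400 cells/well. Compounds pin-transferred, cells incubated at 37 °C for at least 48 hr. Growth read as ATP-dependent luminescence (CellTiter-Glo, 30 min at RT).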
IL1B secr inh – inflammasome signaling inhibition, IL-1 beta readout; activity change, % at 57.5 µM; 360,000 compounds, 4.7% hits; THP-1 LPS/ATP IL-1B secretion, AlphaLISA, 16 h; hits give low values; in the data active means activity change below about -50%; inconclusive means mostly about -30% to -49%
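THP-1 cells pretreated 1 hr with compounds (up to 57.5 uM final), then stimulated with LPS (250 ng/mL final) plus ATP (1.25 mM final); secreted IL-1B measured by AlphaLISA after 16 hr, decreased signal indicating inhibition.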
HT1080 IDH1KD tx – kills HT-1080 cells with IDH1 knockdown; HT-1080 IDH1 knockdown viability, ATP luminescence, 48 h; Potency, µM (series often up to 46.1 µM), inactives show at the highest dose activity, negative = toxicity, usual class: cytotoxic; 360,000 compounds, 2% hits; AID 686971;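 further: potency means the concentration at half of the fitted maximal effect; 0% = DMSO wells and -100% = cell-free medium wells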
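Assay cells: HT-1080 with IDH1 knockdown, 750 per well, RPMI/5% FBS. Exposure: 48 h at 37 °C following 2 h pre-incubation. Read: CellTiter-Glo luminescence; fitted concentration-response, curve class assigned.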
ELG1 DNA repair – inhibitors of ELG1-dependent DNA repair in HEK293T cells; HEK293T ELG1-luciferase reporter, luminescence, 16 h; DNA damage induced by 5-fluorouridine; Potency, µM (doses to about 46.1 µM), without a hit: top-dose activity change, negative = inhibition, hits mostly inhibitors; 330,000 compounds, 2.3% hits; further: potency means the concentration at half of the fitted maximal effect; nearly all actives have a fitted effect of over 55% in size
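Step one: seed 2,000 cells per well. Step two: pin-transfer compound or DMSO alongside 5-fluorouridine. Step three: incubate 16 hr, 37 °C, 5% CO2. Step four: add ONE-Glo, wait 30 min, read luminescence.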
An asterisk follows results filed as active; u = inconclusive; x = no result given. Compounds with a hit are over-represented: about 19% of the library has one in this group of screens. Unless noted, the call rests on the fitted dose curve; in most records, active means well fitted curve in the direction sought with a large enough effect; inconclusive means small, poorly fitted or top-dose-only effect, or another doubt; inactive means no such curve, though single readings can be large; an effect the other way counts as inactive or inconclusive. Unless noted, on the % scale 0 is the no-effect control and ±100 the full control effect.

SMILES	HT1080-NT tox	DT40 TDP1 CPT	DT40 TDP1 no CPT	IL1B secr inh	HT1080 IDH1KD tx	ELG1 DNA repair
Cc1[nH][nH]c(=O)c1C(c1ccc(-c2ccc(Cl)c(Cl)c2)o1)c1c(C)[nH][nH]c1=O	-24%	3.3µM*	2.6µM*	-22	-11%	-3%
CCOc1ccc(NC(=O)CN(C)C(=O)c2cc(-c3ccncc3)nc3ccccc23)cc1OCC	-12%	u	16µM*	-11	1%	u
FC(F)(F)c1cccc(Sc2cc(C(F)(F)F)nc(-c3ccccn3)n2)c1	-1%	18µM*	21µM*	6	-10%	u
CC1(Oc2ccccc2-c2ccn[nH]2)CCN(Cc2ccc(OC(F)(F)F)cc2)C1 (centres undefined)	u	u	u	-6	u	x
COc1ccc(NC(=O)c2oc3ccccc3c2NC(=O)c2ccc3c(c2)OCO3)cc1	4%	u	u	x	-14%	9.2µM*
CC1=C(C(=O)N2CCOCC2)CC(CC(=O)NCCN2CCOCC2)C(=O)N1Cc1ccccc1 (centres undefined)	-8%	5%	3%	13	4%	x
Cc1ccc2c(/C=C/c3ccc(N(C)C)cc3)ccnc2c1C	x	13µM*	u	x	x	x
Clc1cccc(-c2cc3nc4c(c(N5CCN(c6cnccn6)CC5)n3n2)CCCC4)c1	9%	23µM*	u	-15	8%	u
COc1ccc(NC(=O)C2(C)CCCN(C(C)C)C2)cc1OC (centres undefined)	12%	-3%	-2%	103	0%	x
COC(=O)CC1C(=O)NCCN1C(=O)Nc1ccccc1 (centres undefined)	24%	1%	1%	8	18%	3%
S=C1NC[C@H](CC2CCCCC2)N1CCc1cccc2ccccc12	-2%	u	u	21	-1%	-14%
O=C1CS/C(=N/N=C/c2cccs2)N1	13%	8%	3%	10	1%	u
COc1cccc(CNC(=O)CCn2c(=O)c3cccn3c3cccnc32)c1OC	x	-13%	-24%	x	x	x
CCNc1ncc2nc(-c3cccs3)c(=O)n(Cc3ccc(F)cc3)c2n1	x	0%	0%	x	x	x
CC(C)(C)NC(=O)C1c2ccccc2OCC(=O)N1Cc1ccccn1 (centres undefined)	15%	-9%	-7%	27	4%	x
C=C(C)CNC(=S)N/N=C/c1ccco1	-29%	18µM*	5.2µM*	-7	-21%	1%
NC(=O)N/N=C/c1ccc([N+](=O)[O-])o1	-29%	16µM*	3.3µM*	8	-20%	-17%
CCOC(=O)c1ccccc1NC(=O)Cn1ncc2c([nH]c3ccccc32)c1=O	x	-5%	u	x	x	x
CCOCCCn1c(=N)c(C(=O)NCc2cccnc2)cc2c(=O)n3ccccc3nc21	x	-3%	-4%	x	x	x
CS(=O)(=O)c1ccc([C@@H](O)[C@@H](CO)NC(=O)C(Cl)Cl)cc1	-21%	5.8µM*	3.7µM*	-1	1%	6%
NC(=O)C[C@@H](N)C(=O)O	x	-12%	u	x	x	x
COCCNC(=O)C1CCN(c2nc3ccccc3nc2C(F)(F)F)CC1	x	u	-20%	x	x	x
CC(C)(C)c1ccc(/C=C2/SC(N3CCCC3)=NC2=O)cc1	16µM*	-27%	u	x	18µM*	1%
O=c1c2ccccc2ncn1Cc1cccc2ccccc12	-2%	u	-13%	-54*	1%	1%
CCOC(=O)OC(C)OC1=C(C(=O)Nc2ccccn2)N(C)S(=O)(=O)c2ccccc21 (centres undefined)	x	u	2.1µM*	x	x	x
SMILES	HT1080-NT tox	DT40 TDP1 CPT	DT40 TDP1 no CPT	IL1B secr inh	HT1080 IDH1KD tx	ELG1 DNA repair
Cc1cc(C)nc(NN2C(=O)C=CC2=O)n1	13%	u	u	-3	19%	-1%
COc1ccccc1N1CCN(C(=O)c2cc(S(=O)(=O)N3CCCCC3)ccc2C)CC1	-17%	u	u	22	-4%	u
CCC(=O)N1CCc2cc(S(=O)(=O)CCC(=O)N3CCN(c4ccc(F)cc4)CC3)ccc21	-4%	21µM*	23µM*	-14	-7%	u
Cc1cc(S(=O)(=O)Nc2cccc(-c3ccc(N4CCOCC4)nn3)c2)c(C)cc1Cl	x	-29%	-28%	x	x	x
CCOc1c2ccc(C(=O)NCc3ccc(C)cc3)cc2nn1CCOC	4%	-25%	u	-7	-1%	-3%
Cc1ccc2nc(N3CCN(S(=O)(=O)c4ccc5c(c4)OCCO5)CC3)c(C#N)cc2c1	4%	11µM*	u	9	5%	-19%
O=C(Nc1ccccc1F)Nc1cccc2ccc(O)cc12	6%	16µM*	16µM*	-9	2%	13µM*
Cc1ccc(CN2CC(C(=O)NCCCSc3ccccc3)CC2=O)cc1 (centres undefined)	4%	u	u	16	7%	3%
COc1cnc(-c2ccccn2)nc1Sc1cccc(Cl)c1	u	1.3µM*	1.3µM*	-8	u	u
O=S(=O)(c1ccc2c(c1)OCCO2)N1CCC(n2nnc3cc(C(F)(F)F)ccc32)CC1	-22%	u	16µM*	-30	-18%	u
S=c1[nH]nc(COc2ccccc2)n1/N=C/c1c(Cl)cccc1Cl	-3%	-25%	-28%	-1	-7%	-11%
Cn1c(=O)[nH]c(=O)c2c1nc(N(CCO)Cc1ccccc1)n2CCCc1ccccc1	-10%	26µM*	u	-8	-24%	-8%
Cc1c(C(=O)OC2CCCCCC2)[nH]c2c1C(=O)CC(c1ccccc1)C2 (centres undefined)	x	3.3µM*	3.7µM*	x	x	x
Cc1ccc(Nc2cc(C)nc(-c3ccccc3O)n2)cc1	u	u	u	-13	-29%	u
Cc1cc(C)n(C(C)CC(=O)NCc2ccc(N(C)C)cc2)n1 (centres undefined)	x	-17%	-6%	x	x	x
C[C@H]1CN([C@@H](C)CO)C(=O)CCCn2nncc2CO[C@H]1CN(C)S(=O)(=O)c1cccs1	20%	-8%	-20%	15	-14%	x
Cc1ccc2nc(NCc3ccccc3)[nH]c2c1	5.8µM*	4.1µM*	4.6µM*	-73*	3.7µM*	u
